High-throughput results: PubChem BioAssay, National Center for Advancing Translational Sciences (NCATS)
Compounds with a hit are over-represented: about 21% of the library has one in this group of screens.
NS1 inh = influenza NS1 inhibition | Potency, µM (doses to about 46.1 µM), for the others: at the top dose activity, positive = more growth | AID 2326 | hit rate 0.4% among 270,000; calls by dose curve; also: potency is read from the fitted curve at half-maximal effect; actives are rising curves; nearly all actives have a fitted effect of over 50% in size
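A cell-based growth assay was used: compounds that relieve NS1-induced slow growth of budding yeast raise OD600. Assay medium was yeast nitrogen base with ammonium sulphate and -URA supplement, pH 6.0, with 2% galactose.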
Giardia FBPA inh = Giardia lamblia aldolase inhibition. A8B2U2. purified Giardia FBPA. Potency, µM (doses to about 59.6 µM), without a hit: top-dose activity, negative = inhibition, actives largely listed as inhibitors. hit rate 0.71% among 290,000. AID 2451; also: potency is read from the fitted curve at half-maximal effect; % is scaled to controls: 0 for no effect and ±100 for the full control effect; nearly all actives have a fitted effect of over 55% in size
Target sequence (A8B2U2 whole entry, looked up): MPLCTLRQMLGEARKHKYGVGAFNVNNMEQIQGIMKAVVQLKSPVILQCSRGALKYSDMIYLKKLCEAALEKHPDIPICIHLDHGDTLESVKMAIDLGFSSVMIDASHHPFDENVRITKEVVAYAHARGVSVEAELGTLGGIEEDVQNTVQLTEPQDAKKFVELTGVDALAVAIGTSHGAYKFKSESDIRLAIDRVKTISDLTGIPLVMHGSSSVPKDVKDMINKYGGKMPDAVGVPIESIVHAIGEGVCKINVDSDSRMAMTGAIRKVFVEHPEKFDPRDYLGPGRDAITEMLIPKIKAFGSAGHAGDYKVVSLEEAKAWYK
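Giardia FBPA (40 nM reagent) was preincubated 10 min at RT with compound (up to 57.5 uM final), then substrate plus GAPDH/TPI/NAD/arsenate coupling system with diaphorase/resazurin was added; resorufin fluorescence (525/598 nm) was read after 20 min.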
Cycloheximide cs = counter-screen hit for Shiga toxin inhibitors, cycloheximide; max response, %; cell reporter, cycloheximide protein synthesis inhibition counterscreen; hit rate 12% among 300,000; AID 2314; in the data active = max response mostly above about 13%, no sharp cut-off; inactive = mostly below about 14%; also: read at 38.3 µM for the half of the compounds with a filed dose; 0% is about no effect
Pf growth 48h = P. falciparum growth inhibition at 48 hours (one generation); P. falciparum luciferase growth in erythrocytes, 48 h; Potency, µM (doses to about 28.7 µM), inactives show at the top dose activity change, negative = inhibition, most hits filed as inhibitors; hit rate 5.9% among 310,000; also: potency is read from the fitted curve at half-maximal effect; % is scaled to controls: 0 for no effect and ±100 for the full control effect
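Compounds are pin-transferred into medium, infected erythrocytes (2% hematocrit, 0.1% parasitemia final) are added, and plates sit one parasite generation at 37 C in 5% CO2. Detection reagent is then added and luminescence measured.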
Pf growth 96h = inhibits malaria parasite growth, 96 h. P. falciparum luciferase reporter growth, 96 h. Potency, µM (highest dose often 28.7 µM), inactives show top-dose activity change, negative = inhibition, most hits filed as inhibitors. hit rate 6.9% among 320,000. AID 504834; also: potency is read from the fitted curve at half-maximal effect; % is scaled to controls: 0 for no effect and ±100 for the full control effect
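Plates of compound plus infected erythrocytes (2% hematocrit, 0.05% parasitemia final) incubate 96 hours, 37 C, 5% CO2. Detection reagent added; reduced luminescence from the parasites' luciferase reporter flags inhibition.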
Shiga toxin inh = blocks Shiga toxin action in Vero cells | Vero cells, Shiga toxin protein synthesis inhibition reporter | inhibition, % at 38.7 µM | hit rate 9.2% among 290,000 | AID 2315; in the data active = inhibition mostly above about 28%, no sharp cut-off; inactive = mostly below about 43%; also: 0% is about no effect
An asterisk follows results filed as active; [ ] = another dose, or the depositor's remark. Unless noted, calls follow the shape of the dose curve; as a rule, active = well fitted curve in the direction sought with a large enough effect; inconclusive = small, poorly fitted or top-dose-only effect, or another doubt; inactive = no such curve, though single readings can be large; an effect the other way counts as inactive or inconclusive.

Results for Cc1cc(C)n(CC(C)(O)c2ccccc2)n1 (centres undefined) ?
Pf growth 48h: 2%; Pf growth 96h: 43%

What do the screens show for `CN(CCC(=O)Nc1ccc2c(c1)OCO2)Cc1ccccc1`?
NS1 inh: -1%; Giardia FBPA inh: -15%; Cycloheximide cs: -1; Pf growth 48h: inconclusive; Pf growth 96h: 37%; Shiga toxin inh: 18

What do the screens show for `CCCOC(=O)c1cccc(NC(=O)C(C)(C)C)c1`?
NS1 inh: -47%; Giardia FBPA inh: 8%; Cycloheximide cs: 18*; Pf growth 48h: 21%; Pf growth 96h: 17%; Shiga toxin inh: 32*

What do the screens show for `O=c1ccnc(NCCc2ccccc2)[nH]1`?
NS1 inh: 9%; Giardia FBPA inh: 1%; Cycloheximide cs: 29*; Pf growth 48h: 22%; Shiga toxin inh: 48

What do the screens show for `O=C(CN1C(=O)NC2(CCCC2)C1=O)OCc1cc(=O)n2cc(Br)ccc2n1`?
NS1 inh: 4%; Giardia FBPA inh: 7%; Cycloheximide cs: 48*; Pf growth 48h: 1%; Pf growth 96h: 46%; Shiga toxin inh: 67*

Results for CCCNC(=O)Cn1nc(C(F)(F)F)c2c1CCCC2 ?
NS1 inh: 8%; Giardia FBPA inh: 9%; Cycloheximide cs: -2; Pf growth 48h: 8%; Pf growth 96h: 18%; Shiga toxin inh: 25

What do the screens show for `CCN(CC)CCC(c1ccc(OC)cc1)c1c(O)cc(OC)cc1OC` (centres undefined)?
NS1 inh: 1%; Giardia FBPA inh: -14%; Cycloheximide cs: -1; Pf growth 48h: 1.3µM*; Pf growth 96h: 1.3µM*; Shiga toxin inh: 0

What do the screens show for `COCCNC(=O)CN(c1ccc(F)cc1)S(=O)(=O)c1ccc2c(c1)OCCO2`?
NS1 inh: -2%; Giardia FBPA inh: 6%; Cycloheximide cs: -6; Pf growth 48h: 0%; Pf growth 96h: -20%; Shiga toxin inh: 5

Results for CC(C)n1c(=O)c(C=Nc2ccc(F)cc2)c(O)n(Cc2ccco2)c1=O ?
NS1 inh: 1%; Giardia FBPA inh: 3%; Cycloheximide cs: 6; Pf growth 48h: 15µM*; Pf growth 96h: inconclusive; Shiga toxin inh: 45

Results for COc1ccccc1CNCc1cc(Br)ccc1OC ?
Giardia FBPA inh: inconclusive; Cycloheximide cs: 12; Pf growth 48h: 12µM*; Pf growth 96h: inconclusive; Shiga toxin inh: -5

How did N#C/C(=N\Nc1ccc(F)cc1)C(=N)N1CCCCC1 do in these assays?
NS1 inh: -18%; Giardia FBPA inh: -21%; Cycloheximide cs: 47*; Pf growth 48h: 120%; Shiga toxin inh: 112*

How did CCCNC(=O)OC[C@@H]1O[C@H](CCO/N=C(\C)CCN2CCCCc3nc(C)c(C)cc32)C=C[C@@H]1Oc1ccc(OC)cc1 do in these assays?
Giardia FBPA inh: -1%[12.9 µM]

How did COc1ccc(N2CC(NC(=O)c3ccc4ccccc4c3)CC2=O)cc1OC (centres undefined) do in these assays?
Pf growth 48h: -6%; Pf growth 96h: -7%

Results for CCn1c(=O)c(=O)n(CC)c2cc(S(=O)(=O)Nc3cc(C)ccc3C)ccc21 ?
NS1 inh: 20%; Giardia FBPA inh: 17%; Cycloheximide cs: -4; Pf growth 48h: -6%; Pf growth 96h: inconclusive; Shiga toxin inh: -2

Results for Cc1cc(C)cc(OCCOc2cccc(C=C3C(=O)NC(=O)NC3=O)c2)c1 ?
NS1 inh: -21%; Giardia FBPA inh: -8%; Cycloheximide cs: 18*; Pf growth 48h: 26%; Pf growth 96h: 38%; Shiga toxin inh: 55*

What do the screens show for `CCN(CC(=O)NCc1cccs1)C(=O)c1ccc(NS(=O)(=O)c2ccc(C(C)=O)cc2)cc1`?
Pf growth 48h: 2%; Pf growth 96h: -4%

What do the screens show for `COC(=O)N1CCC[C@@]2(CCN(C(=O)Nc3cccc(C#N)c3)C2)C1`?
Giardia FBPA inh: 2%
